From PubChem
FPRL1 ligand: ligands of human FPRL1, also counter-screen for FPR ligands | P25090 | FPRL1-expressing cells, fluorescent ligand binding inhibition, flow cytometry | inhibition, % (concentration not given with the values) | 24,000 tested, 0.3% active;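 further: 0% = buffer alone and 100% = receptor blocker peptide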
LNCaP diff act: promotes differentiation of LNCaP prostate cells | 24,000 tested, 0.56% active | flow cytometry side scatter, 4 d | side scatter shift, % at 10 µM;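 active means side scatter shift above 30%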;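 further: androgen-responsive LNCaP prostate cancer cells in charcoal-stripped serum medium; percent of cells past a gate set so DMSO wells show 10% shift; higher shift means more granular cells and more differentiation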
VLA-4 antagonist: blocks LDV-FITC ligand binding to Mn2+-activated human VLA-4 integrin; P13612; Jurkat cells, LDV-FITC binding with Mn2+, flow cytometry; 100% = Mn2+-driven binding gain fully reversed; inhibition, % at 10 µM (by protocol); 24,000 tested, 0.2% active; AID 529;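 active means inhibition above 50%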;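 further: 0% = Mn2+ stimulated cells lacking compound and 100% = ligand binding without Mn2+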
Target sequence (P13612 whole entry, looked up): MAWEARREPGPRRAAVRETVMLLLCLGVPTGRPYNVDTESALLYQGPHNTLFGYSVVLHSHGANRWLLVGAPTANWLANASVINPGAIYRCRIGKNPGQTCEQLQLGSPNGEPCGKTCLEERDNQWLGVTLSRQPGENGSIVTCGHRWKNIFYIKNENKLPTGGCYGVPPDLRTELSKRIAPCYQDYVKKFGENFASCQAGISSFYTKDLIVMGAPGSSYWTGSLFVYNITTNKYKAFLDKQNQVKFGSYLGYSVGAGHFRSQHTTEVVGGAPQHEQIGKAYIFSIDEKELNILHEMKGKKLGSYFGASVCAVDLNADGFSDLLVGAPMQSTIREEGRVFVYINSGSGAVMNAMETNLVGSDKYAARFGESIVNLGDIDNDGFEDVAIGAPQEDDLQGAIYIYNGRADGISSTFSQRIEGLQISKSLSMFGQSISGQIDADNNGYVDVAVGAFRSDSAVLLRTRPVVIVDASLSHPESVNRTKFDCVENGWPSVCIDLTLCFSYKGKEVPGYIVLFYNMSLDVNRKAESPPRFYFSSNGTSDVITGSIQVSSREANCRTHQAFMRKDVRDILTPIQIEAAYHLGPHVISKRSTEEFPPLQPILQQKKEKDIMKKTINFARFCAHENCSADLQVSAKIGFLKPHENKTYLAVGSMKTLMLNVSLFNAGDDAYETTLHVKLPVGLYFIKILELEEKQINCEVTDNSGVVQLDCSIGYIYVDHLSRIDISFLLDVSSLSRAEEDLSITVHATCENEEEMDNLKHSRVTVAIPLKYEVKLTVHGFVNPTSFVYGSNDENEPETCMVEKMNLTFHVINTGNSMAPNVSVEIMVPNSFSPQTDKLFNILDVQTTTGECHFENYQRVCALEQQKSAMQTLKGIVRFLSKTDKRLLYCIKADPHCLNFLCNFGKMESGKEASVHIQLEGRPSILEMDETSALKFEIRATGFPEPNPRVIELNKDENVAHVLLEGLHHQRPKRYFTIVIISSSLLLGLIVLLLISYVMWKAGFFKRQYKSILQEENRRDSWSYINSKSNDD
Autofluor Jurkat: compound fluoresces in Jurkat cells, VLA-4 screen interference. compound autofluorescence, flow cytometry; hits give high values; 1 = vehicle-only cell background. AID 576. 24,000 tested, 0.61% active. fluorescence ratio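 (tested at 10 µM compound in the well)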;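 active means fluorescence ratio above 2.44, which is 1 plus 3 SD of all ratios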;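 further: green fluorescence of cells measured with 488 nm excitation and 530 nm emission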
VLA-4 allo ag: allosterically activates the human VLA-4 integrin; activation, % at 10 µM (by protocol); 24,000 tested, under 10 active; AID 528; Jurkat cells, LDV-FITC binding, flow cytometry; P13612;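 active means fluorescent ligand binding to cells raised by more than 40% of the manganese-induced maximum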;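 further: 0% = ligand binding without compound and 100% = manganese-stimulated maximal binding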
FPR ligand: binds the human formylpeptide receptor FPR. P21462. FPR-expressing cells, fluorescent ligand binding, flow cytometry. inhibition, % (no concentration beside the values). 24,000 tested, 0.74% active. AID 440;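 further: 0% = buffer wells and 100% = receptor blocker peptide wells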
* hit, by the source's call. Sampled rows, rich in hits. Any-hit rate of the full collection: about 1.9%. Unless noted, no stated cut-off is given here; in the data, active means inhibition above about 30%; inconclusive means no clear call, values can overlap the other calls; inactive means below that.

SMILES	FPRL1 ligand	LNCaP diff act	VLA-4 antagonist	Autofluor Jurkat	VLA-4 allo ag	FPR ligand
CCOC(=O)c1cc2c(cn1)[nH]c1ccccc12	1	1	-18	1.1	0	-6
Cc1ccc2c(c1)[C@@H]1CN(C)CC[C@@H]1N2C(=O)Nc1cccc(C(F)(F)F)c1	-2	55*	-8	1.1	2	0
CCOc1ccc(C2SCC(=O)Nc3c2c(=O)[nH]n3C2CCCCCC2)cc1 (centres undefined)	3	34*	-21	1	6	-4
Cc1ccc(C2C(S(C)(=O)=O)=C(O)C(=O)N2c2ccccc2)cc1 (centres undefined) (tested in a mixture with another compound)	1	1	-3	1	1	8
O=c1c2ccccc2[se]n1-c1ccccc1	5	3	-68	1.1	40*	-2
COc1ccc(C2SCC(=O)Nc3c2c(=O)[nH]n3C2CCCCCC2)cc1OC (centres undefined)	0	2	-20	0.98	6	-5
